# From PubChem BioAssay
# Hits are enriched below; roughly 1.6% of the tested compounds scored in any of these assays.
# Myeloid diff 2: induction of myeloid progenitor differentiation, primary screen, cell-based, flow cytometry, MLPCN library. calls only at 10 µM. 1% of 360,000 active. ER-HoxA9 myeloid progenitors, lysozyme-GFP differentiation. AID 624256, 2012;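 active means normalized GFP-positive differentiation at or above the plate's own cutoff, the solvent-only control mean plus 3 SD; inconclusive means no clear call, values can overlap the other calls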;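 further: cells exposed to compound for four days before flow analysis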
# Vif inh: HIV Vif self-association inhibitors, primary screen, imaging, HEK293T, single point. HEK293T cells, Vif self-association by quenched fluorescence, 24 h. inhibition, % at 7.49 µM. 0.35% of 340,000 active; in the data active means inhibition above about 50%, passing the limit was not always enough; inconclusive means no clear call, values can overlap the other calls; inactive means below about 31%
# ABCB6 inh MLPCN: ABCB6 transporter inhibitors, primary screen, K562-ABCB6 cells, flow cytometry, MLPCN library; K562-ABCB6 porphyrin accumulation, 1 h; hits give low values; fluorescence ratio to DMSO, % at 10 µM; 0.19% of 360,000 active;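 active means fluorescence ratio to DMSO below 75%, the collection mean minus 3 SD; inconclusive means too few cells collected in the well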;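 further: signal is porphyrin accumulated inside mitochondria; lower ratio means ABCB6 inhibition with less porphyrin fluorescence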
# N-glyco inh: increase of ERlucT glycosylation luciferase signal, primary screen, N-linked glycosylation inhibitor project, D54 ERlucT cells, luminescence, set 2; D54 ERlucT glycosylation luciferase reporter, 24 h; percent of 100 nM tunicamycin response; reporter increase, % at 12.5 µM; 0.23% of 360,000 active; AID 588692, 2011;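 active means mean luciferase reporter signal, scaled so untreated is 0 and the glycosylation-blocking control 100, at or above a set limit in every replicate; inconclusive means mean reaches the limit but not every replicate does; inactive means mean below the limit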;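 further: luciferase carries N-glycosylation sites so blocking glycosylation raises the light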
# RAD54 branch: inhibitors of human RAD54 branch migration, primary screen, biochemical, fluorescence, single point. DNA repair and recombination protein RAD54-like (Homo sapiens), Q92698. RAD54 Holliday junction branch migration, FAM/BHQ fluorescence. inhibition, % at 10.4 µM. 0.14% of 360,000 active. AID 602329, 2012;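 active means mean normalized replicate activity at least 40 and at least half of replicates scoring 40 or more; inconclusive means only one of the two criteria met; inactive means mean below 40 and under half of replicates reaching 40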;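 further: inhibitors cause a drop in the FAM fluorescence signal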
# Target sequence (Q92698 whole entry, looked up): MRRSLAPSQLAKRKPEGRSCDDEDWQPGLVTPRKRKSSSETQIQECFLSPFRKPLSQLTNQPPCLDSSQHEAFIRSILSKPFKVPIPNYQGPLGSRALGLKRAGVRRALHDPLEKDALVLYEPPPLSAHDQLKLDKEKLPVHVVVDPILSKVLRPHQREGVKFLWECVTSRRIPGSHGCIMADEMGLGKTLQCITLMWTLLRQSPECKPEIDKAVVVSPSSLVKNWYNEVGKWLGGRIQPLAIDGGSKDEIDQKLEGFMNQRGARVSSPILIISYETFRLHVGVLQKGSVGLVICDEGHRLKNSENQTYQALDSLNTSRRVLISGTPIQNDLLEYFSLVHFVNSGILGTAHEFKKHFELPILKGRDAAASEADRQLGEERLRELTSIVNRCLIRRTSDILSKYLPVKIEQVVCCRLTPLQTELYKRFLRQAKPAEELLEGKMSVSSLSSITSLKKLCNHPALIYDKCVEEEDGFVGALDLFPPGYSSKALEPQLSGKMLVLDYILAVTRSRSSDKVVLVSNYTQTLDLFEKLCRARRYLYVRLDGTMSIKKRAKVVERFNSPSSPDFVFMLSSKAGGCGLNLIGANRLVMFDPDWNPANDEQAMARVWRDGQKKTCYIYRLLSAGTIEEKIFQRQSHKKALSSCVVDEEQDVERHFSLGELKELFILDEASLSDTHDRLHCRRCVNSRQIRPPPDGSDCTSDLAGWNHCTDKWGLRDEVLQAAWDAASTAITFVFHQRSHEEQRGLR
# Myeloid diff: inducers of myeloid progenitor differentiation, confirmation, cell-based, GFP/Mac1 flow cytometry, cherry pick 01; shares compounds with Myeloid diff 2; ER-HoxA9 myeloid progenitors, GFP/Mac1 double-positive flow; calls only; 2% of 2,300 active; AID 651706, 2012;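 active means share of green or green-and-red cells above 9 and 9% in run 1 or 4 and 3% in run 2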
# GFP autofluor: counter-screen for myeloid differentiation promoters: compound fluorescence. 7.4% of 2,300 active. shares compounds with Myeloid diff 2. ER-HoxA9 myeloid progenitors, no estrogen, GFP autofluorescence flow cytometry; vehicle wells 0%, positive control 100%. AID 651707. fluorescence response, % (concentration not given with the values);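 active means over 5% cells positive for green fluorescent reporter, or over 2% positive for both it and APC stain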
# Numbers stand for hits; 0 = inactive; ? = inconclusive; - = no result given; + = active, no number.
SMILES,Myeloid diff 2,Vif inh,ABCB6 inh MLPCN,N-glyco inh,RAD54 branch,Myeloid diff,GFP autofluor
Cc1coc2c1c(C)cc1oc(=O)c(CC(=O)NCC(=O)NCC(=O)O)c(C)c12,0,0,0,0,0,-,-
O=C(c1cccc(F)c1)N1C[C@@H]2[C@H](c3ccccc31)[C@@H](CO)N2C(=O)C1CC1,-,-,-,-,0,-,-
Cc1ccc([C@H]2C(C(=O)O)=C[C@@H](CC3CCCC3)N2S(=O)(=O)c2ccc(C)cc2)cc1,0,0,0,0,0,-,-
O=C(CC1SCCNC1=O)Nc1cccc(C(F)(F)F)c1 (stereo unspecified),+,0,0,0,0,0,0
Cc1cc(/C=C2\SC(=Nc3ccc(F)cc3)NC2=O)c(C)n1-c1ccc(S(N)(=O)=O)cc1,0,-,0,0,0,0,8.0
C=C(C)[C@@H]1C2=CC(C(=O)OC)=C(C[C@H](C(=C)C)[C@H]3O[C@H]3C3=C[C@H]1OC3=O)O2,0,?,0,0,0,0,0
CCCCCCCCC1=NCCc2c1[nH]c1ccccc21,0,0,0,0,0,0,0
C[C@@H]1CN([C@@H](C)CO)C(=O)Cc2cc(NC(=O)Nc3ccc(F)cc3)ccc2O[C@H]1CN(C)S(=O)(=O)c1ccccc1,-,-,-,-,0,-,-
CC(Sc1nc2ccccc2c(=O)n1C)C(=O)Nc1ccc2c(c1)OCCO2 (stereo unspecified),0,0,0,0,0,0,0
CCOc1cc(-c2c(C#N)c(N)nc3c2CCCC3C)ccc1O (stereo unspecified),0,0,0,0,0,-,-
Cc1nc(SCC(=O)NCC2CCCO2)c2cc(-c3ccccc3)sc2n1 (stereo unspecified),0,0,0,0,0,0,0
O=C(C[C@H]1CC[C@H]2[C@@H](COC[C@H](O)CN2Cc2ccc(Oc3ccccc3)cc2)O1)N1CCCCC1,-,-,-,-,0,-,-
COc1ccc(S(=O)(=O)NC(=O)C2(C)CCN2C(=O)Cc2ccccc2Cl)cc1OC (stereo unspecified),0,-,0,0,0,-,-
CN1/C(=C/C=C/c2n(C)c3cc([N+](=O)[O-])c([N+](=O)[O-])cc3[n+]2C)C(C)(C)c2ccccc21,+,-,0,0,0,0,7.2
CSC1=NSC2=NC(=O)/C(=C/c3coc4ccc(O)cc4c3=O)C(=N)N12,+,0,0,0,-,0,0
C[C@@H]1CN([C@H](C)CO)C(=O)c2cc(NC(=O)Cc3cn(C)c4ccccc34)ccc2O[C@@H]1CN(C)CC1CCCCC1,-,-,-,-,0,-,-
CN(C)C(=O)C[C@H]1C[C@H]2c3cc(NC(=O)C4CCOCC4)ccc3O[C@H]2[C@H](CO)O1,-,-,-,-,0,-,-
Cc1cc(C)c(C#N)c(SCC(=O)c2ccccc2)n1,0,0,0,0,-,-,-
C#CC[N+]1(CC#Cc2ccccc2)CCOCC1,0,-,0,0,0,0,0
c1cc2c(cc1NC1CCCCCC1)OCO2,+,0,0,0,0,0,0
C=CCNC(=S)N1N=C(c2ccco2)CC1c1ccco1 (stereo unspecified),0,0,0,0,0,0,0
O=C(O)C1CCCN1c1ncnc2c1oc1ccccc12 (stereo unspecified),+,0,0,0,0,0,6.6
CCOC(=O)c1cnc2c(CC)cccc2c1NCCN1CCOCC1,0,0,0,0,0,-,-
C[C@@H]1CN([C@@H](C)CO)C(=O)c2cc(C#Cc3cccnc3)cnc2O[C@H]1CN(C)Cc1ccc(F)cc1,-,-,-,-,0,-,-
CCc1ccc(-c2nc(SCC(=O)N3CCOCC3)n[nH]2)cc1,+,0,0,0,-,0,14
SMILES,Myeloid diff 2,Vif inh,ABCB6 inh MLPCN,N-glyco inh,RAD54 branch,Myeloid diff,GFP autofluor
Cc1cc(NC(=O)CSc2nnnn2-c2ccc(C)c(C)c2)no1,0,0,0,0,-,-,-
Cc1ccc(S(=O)(=O)Nc2ccc3c(c2)CC(=O)N([C@@H](C)CO)C[C@@H](C)[C@H](CN(C)Cc2ccc(Cl)c(Cl)c2)O3)cc1,-,-,-,-,0,-,-
CCN(CC)CCOC(=O)c1ccc(N/C=C(/C#N)c2nc(-c3ccc(OC)c(OC)c3)cs2)cc1,0,0,0,0,-,0,0
CC(=O)Oc1cc(C)cc2oc(=O)cc(-c3ccccc3)c12,0,0,0,0,0,0,0
Cc1cc(C(F)(F)F)c2c(N)c(C(=O)NC3CC3)sc2n1,0,0,0,0,0,-,-
CN1C(=O)c2cc(NS(=O)(=O)c3ccc(Cl)cc3)ccc2OC[C@@H]2O[C@@H](CC(=O)N3CCc4ccccc4C3)CC[C@H]21,-,-,-,-,0,-,-
COc1ccccc1C(c1nnnn1Cc1ccco1)N1CCN(c2cccc(C)c2C)CC1 (stereo unspecified),0,0,0,0,0,0,0
COC(=O)C1C(=O)c2c([nH]c(C(=O)OCC3CCCO3)c2C)CC1C (stereo unspecified),0,0,0,0,0,0,0
COC(=O)C1=C(C)Nc2nnnn2C1c1ccco1 (stereo unspecified),-,0,0,0,0,0,0
CC(C)(C)C(=O)Nc1ccc(-c2cn3ccsc3n2)cc1,0,0,0,0,0,0,0
CC(=O)N(C)C[C@H]1Oc2ncc(/C=C/c3ccccc3)cc2C(=O)N([C@@H](C)CO)C[C@H]1C,-,-,-,-,0,-,-
COc1ccc(/C=C/C(=O)NCCC(=O)N2CCCN(C)CC2)cc1,0,0,0,0,0,0,0
CCOC(=O)c1ccc(Nc2nc(=O)c3cccnc3s2)cc1,0,0,0,0,0,-,-
O=C(C[C@@H]1CC[C@H]2[C@@H](COC[C@@H](O)CN2Cc2nccs2)O1)NCc1ccc(F)cc1,-,-,-,-,0,-,-
CCCNC(=O)[C@@H]1[C@@H](CO)[C@@H]2Cn3c(ccc(-c4ccccc4)c3=O)[C@@H]2N1CC1CC1,-,-,-,-,0,-,-
CC1CCc2sc(C(=O)NN=C3CCCC3)cc2C1 (stereo unspecified),+,0,0,0,0,0,0
CN1C(=O)c2cc(NC(=O)c3cccs3)ccc2OC[C@@H]2O[C@H](CC(=O)N3CCCCC3)CC[C@@H]21,-,-,-,-,0,-,-
C[C@H](CO)N1C[C@H](C)[C@@H](CN(C)CC2CC2)Oc2ccc(NS(C)(=O)=O)cc2CC1=O,-,-,-,-,0,-,-
C[C@@H]1CN([C@@H](C)CO)C(=O)c2cc(C#Cc3ccccc3F)cnc2O[C@@H]1CN(C)C(=O)C1CCC1,-,-,-,-,0,-,-
Cc1nn(CC(=O)NCc2ccccc2Cl)c(C)c1[N+](=O)[O-],+,0,0,0,0,0,0
CCn1c(=O)n(CC(=O)N(C)Cc2ccccc2)c(=O)c2ccccc21,+,0,0,0,0,0,0
O=C(C[C@@H]1C=C[C@H](NS(=O)(=O)c2ccccc2)[C@@H](CO)O1)NCc1ccccc1F,-,-,-,-,0,-,-
